Experiments:
[1] = target: Ribosomal protein S6 kinase alpha-6 (Homo sapiens) (UniProt Q9UK32); conditions: at 1 µM;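 further: each value is a mean inhibition of RSK4 from a GSK PKIS panel screen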
[2] = target: T1, Serine/threonine-protein kinase Sgk1 (Homo sapiens) (UniProt O00141); conditions: at 0.1 µM
T1 sequence (whole entry): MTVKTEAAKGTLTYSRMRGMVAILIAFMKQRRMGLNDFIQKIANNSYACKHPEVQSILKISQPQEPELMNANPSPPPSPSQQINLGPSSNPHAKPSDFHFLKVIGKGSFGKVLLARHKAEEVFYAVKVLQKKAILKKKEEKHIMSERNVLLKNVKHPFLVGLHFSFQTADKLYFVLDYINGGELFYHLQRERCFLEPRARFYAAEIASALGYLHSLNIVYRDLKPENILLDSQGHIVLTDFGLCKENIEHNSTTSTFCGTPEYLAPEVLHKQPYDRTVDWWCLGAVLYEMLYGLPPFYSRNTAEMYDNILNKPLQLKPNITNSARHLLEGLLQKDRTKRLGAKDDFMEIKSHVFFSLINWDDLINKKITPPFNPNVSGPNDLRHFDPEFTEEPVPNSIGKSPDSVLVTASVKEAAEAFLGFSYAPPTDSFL

[3] = target: T1, Serine/threonine-protein kinase Sgk1 (Homo sapiens); conditions: at 1 µM
[4] = target: T2, Serine/threonine-protein kinase Sgk2 (Homo sapiens) (UniProt Q9HBY8); conditions: at 0.1 µM
T2 sequence (whole entry): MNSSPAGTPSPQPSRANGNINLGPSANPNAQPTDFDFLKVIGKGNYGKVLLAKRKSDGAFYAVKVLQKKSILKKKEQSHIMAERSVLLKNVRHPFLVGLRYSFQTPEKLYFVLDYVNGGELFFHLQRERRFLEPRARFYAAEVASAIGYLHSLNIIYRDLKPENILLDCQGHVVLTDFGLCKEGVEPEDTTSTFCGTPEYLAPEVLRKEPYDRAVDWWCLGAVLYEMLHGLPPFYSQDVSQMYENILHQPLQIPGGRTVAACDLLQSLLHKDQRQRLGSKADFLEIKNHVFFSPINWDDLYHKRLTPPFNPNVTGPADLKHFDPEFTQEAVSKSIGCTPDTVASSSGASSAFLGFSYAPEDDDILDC

[5] = target: T2, Serine/threonine-protein kinase Sgk2 (Homo sapiens); conditions: at 1 µM
[6] = target: T3, Serine/threonine-protein kinase Sgk3 (Homo sapiens) (UniProt Q96BR1); conditions: at 0.1 µM
T3 sequence (whole entry): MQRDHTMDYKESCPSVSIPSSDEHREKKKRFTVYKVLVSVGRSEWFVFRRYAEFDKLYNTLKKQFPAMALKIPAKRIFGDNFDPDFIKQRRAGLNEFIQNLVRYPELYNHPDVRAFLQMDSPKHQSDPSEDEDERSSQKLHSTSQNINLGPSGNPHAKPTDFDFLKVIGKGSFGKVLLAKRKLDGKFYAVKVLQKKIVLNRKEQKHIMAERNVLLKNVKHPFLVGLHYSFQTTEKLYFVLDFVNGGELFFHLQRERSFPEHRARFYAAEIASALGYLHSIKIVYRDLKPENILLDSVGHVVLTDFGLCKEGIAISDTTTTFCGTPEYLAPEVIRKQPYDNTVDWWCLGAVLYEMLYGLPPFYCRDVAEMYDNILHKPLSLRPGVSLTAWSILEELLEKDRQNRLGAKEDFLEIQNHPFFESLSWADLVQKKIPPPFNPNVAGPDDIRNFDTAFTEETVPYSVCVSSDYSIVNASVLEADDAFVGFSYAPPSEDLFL

[7] = target: T3, Serine/threonine-protein kinase Sgk3 (Homo sapiens); conditions: at 1 µM
[8] = target: 5'-AMP-activated protein kinase catalytic subunit alpha-1 (Homo sapiens) (UniProt Q13131); conditions: at 0.1 µM
[9] = target: 5'-AMP-activated protein kinase catalytic subunit alpha-1 (Homo sapiens) (UniProt Q13131); conditions: at 1 µM
[10] = target: 5'-AMP-activated protein kinase catalytic subunit alpha-2 (Homo sapiens) (UniProt P54646); conditions: at 0.1 µM
[11] = target: 5'-AMP-activated protein kinase catalytic subunit alpha-2 (Homo sapiens) (UniProt P54646); conditions: at 1 µM
[12] = target: T4, NUAK family SNF1-like kinase 1 (Homo sapiens) (UniProt O60285); conditions: at 0.1 µM
T4 sequence (whole entry): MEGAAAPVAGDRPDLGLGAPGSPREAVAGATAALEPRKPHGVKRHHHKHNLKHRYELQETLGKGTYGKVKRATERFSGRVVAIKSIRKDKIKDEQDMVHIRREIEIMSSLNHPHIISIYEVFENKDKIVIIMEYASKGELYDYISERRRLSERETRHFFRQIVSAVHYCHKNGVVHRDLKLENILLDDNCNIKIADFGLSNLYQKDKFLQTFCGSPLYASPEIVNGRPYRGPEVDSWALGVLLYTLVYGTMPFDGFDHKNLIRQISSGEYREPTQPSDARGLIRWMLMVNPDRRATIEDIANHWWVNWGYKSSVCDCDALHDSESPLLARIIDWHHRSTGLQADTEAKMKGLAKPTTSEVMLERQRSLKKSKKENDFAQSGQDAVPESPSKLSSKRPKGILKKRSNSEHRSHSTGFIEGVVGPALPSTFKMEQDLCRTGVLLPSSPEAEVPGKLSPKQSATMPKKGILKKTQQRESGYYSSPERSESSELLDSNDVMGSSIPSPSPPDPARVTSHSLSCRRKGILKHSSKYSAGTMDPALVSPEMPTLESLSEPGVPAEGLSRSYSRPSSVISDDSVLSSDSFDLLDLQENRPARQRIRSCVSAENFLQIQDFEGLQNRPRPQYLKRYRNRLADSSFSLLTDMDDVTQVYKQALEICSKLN

[13] = target: T4, NUAK family SNF1-like kinase 1 (Homo sapiens); conditions: at 1 µM
[14] = target: T5, Serine/threonine-protein kinase BRSK1 (Homo sapiens) (UniProt Q8TDC3); conditions: at 0.1 µM
T5 sequence (whole entry): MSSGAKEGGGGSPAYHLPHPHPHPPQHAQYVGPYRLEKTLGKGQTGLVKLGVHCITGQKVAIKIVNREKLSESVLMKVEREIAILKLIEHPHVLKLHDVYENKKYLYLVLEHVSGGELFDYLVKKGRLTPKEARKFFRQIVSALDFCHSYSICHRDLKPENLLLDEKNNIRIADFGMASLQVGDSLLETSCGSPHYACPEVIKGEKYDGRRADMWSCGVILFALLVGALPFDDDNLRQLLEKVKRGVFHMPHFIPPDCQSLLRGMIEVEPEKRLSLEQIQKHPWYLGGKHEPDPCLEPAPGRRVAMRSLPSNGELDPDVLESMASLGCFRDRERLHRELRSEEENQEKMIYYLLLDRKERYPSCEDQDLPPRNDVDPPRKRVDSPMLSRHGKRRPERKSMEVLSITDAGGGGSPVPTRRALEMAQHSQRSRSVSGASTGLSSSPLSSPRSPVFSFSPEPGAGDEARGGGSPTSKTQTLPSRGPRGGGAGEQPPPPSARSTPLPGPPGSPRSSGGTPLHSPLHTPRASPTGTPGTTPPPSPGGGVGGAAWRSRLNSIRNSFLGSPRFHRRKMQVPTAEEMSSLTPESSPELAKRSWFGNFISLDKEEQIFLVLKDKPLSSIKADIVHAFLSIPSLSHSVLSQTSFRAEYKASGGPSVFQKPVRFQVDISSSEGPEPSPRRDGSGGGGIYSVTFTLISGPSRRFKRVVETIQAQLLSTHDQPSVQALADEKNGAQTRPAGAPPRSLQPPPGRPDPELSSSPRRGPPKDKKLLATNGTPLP

[15] = target: T5, Serine/threonine-protein kinase BRSK1 (Homo sapiens); conditions: at 1 µM
[16] = target: T6, Serine/threonine-protein kinase BRSK2 (Homo sapiens) (UniProt Q8IWQ3); conditions: at 0.1 µM
T6 sequence (whole entry): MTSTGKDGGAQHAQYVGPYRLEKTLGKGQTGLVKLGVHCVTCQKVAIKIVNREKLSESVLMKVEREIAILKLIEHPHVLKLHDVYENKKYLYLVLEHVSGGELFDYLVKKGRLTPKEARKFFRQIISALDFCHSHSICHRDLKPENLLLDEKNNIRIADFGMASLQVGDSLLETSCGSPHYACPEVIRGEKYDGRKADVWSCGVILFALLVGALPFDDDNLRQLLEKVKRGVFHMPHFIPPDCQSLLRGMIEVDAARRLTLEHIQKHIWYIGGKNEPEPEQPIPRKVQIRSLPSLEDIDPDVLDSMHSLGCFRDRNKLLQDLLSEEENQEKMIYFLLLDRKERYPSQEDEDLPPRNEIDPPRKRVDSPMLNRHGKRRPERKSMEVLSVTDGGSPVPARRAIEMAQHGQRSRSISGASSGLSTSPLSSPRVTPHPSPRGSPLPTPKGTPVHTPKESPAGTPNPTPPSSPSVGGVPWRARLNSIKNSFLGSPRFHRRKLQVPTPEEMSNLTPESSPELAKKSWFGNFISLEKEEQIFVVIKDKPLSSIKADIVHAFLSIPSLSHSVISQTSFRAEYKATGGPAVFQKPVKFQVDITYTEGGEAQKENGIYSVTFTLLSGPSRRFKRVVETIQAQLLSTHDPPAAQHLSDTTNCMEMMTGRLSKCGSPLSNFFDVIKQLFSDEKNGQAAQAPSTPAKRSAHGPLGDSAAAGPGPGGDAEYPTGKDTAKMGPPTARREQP

[17] = target: T6, Serine/threonine-protein kinase BRSK2 (Homo sapiens); conditions: at 1 µM
[18] = target: Calcium/calmodulin-dependent protein kinase type 1D (Homo sapiens) (UniProt Q8IU85); conditions: at 0.1 µM
[19] = target: Calcium/calmodulin-dependent protein kinase type 1D (Homo sapiens) (UniProt Q8IU85); conditions: at 1 µM
[20] = target: Calcium/calmodulin-dependent protein kinase type II subunit alpha (Homo sapiens) (UniProt Q9UQM7); conditions: at 0.1 µM;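 further: reported values are averages (mean inhibition of CAMK2A)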
Sequence of Calcium/calmodulin-dependent protein kinase type II subunit alpha (Homo sapiens) (Q9UQM7 whole entry): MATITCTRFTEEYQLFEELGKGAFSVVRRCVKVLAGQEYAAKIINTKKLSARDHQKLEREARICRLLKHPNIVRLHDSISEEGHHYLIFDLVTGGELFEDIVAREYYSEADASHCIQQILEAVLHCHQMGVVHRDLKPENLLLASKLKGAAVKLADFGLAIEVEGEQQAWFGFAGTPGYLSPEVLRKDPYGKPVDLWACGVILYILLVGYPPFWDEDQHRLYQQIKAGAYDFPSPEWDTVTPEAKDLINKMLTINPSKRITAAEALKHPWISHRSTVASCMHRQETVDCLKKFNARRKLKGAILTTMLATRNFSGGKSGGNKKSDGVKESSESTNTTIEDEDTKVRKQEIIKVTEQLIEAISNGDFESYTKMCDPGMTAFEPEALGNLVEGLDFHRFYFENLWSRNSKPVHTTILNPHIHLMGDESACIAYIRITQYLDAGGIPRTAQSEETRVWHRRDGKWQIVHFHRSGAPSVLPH

Sequence of 5'-AMP-activated protein kinase catalytic subunit alpha-2 (Homo sapiens) (P54646 whole entry, looked up): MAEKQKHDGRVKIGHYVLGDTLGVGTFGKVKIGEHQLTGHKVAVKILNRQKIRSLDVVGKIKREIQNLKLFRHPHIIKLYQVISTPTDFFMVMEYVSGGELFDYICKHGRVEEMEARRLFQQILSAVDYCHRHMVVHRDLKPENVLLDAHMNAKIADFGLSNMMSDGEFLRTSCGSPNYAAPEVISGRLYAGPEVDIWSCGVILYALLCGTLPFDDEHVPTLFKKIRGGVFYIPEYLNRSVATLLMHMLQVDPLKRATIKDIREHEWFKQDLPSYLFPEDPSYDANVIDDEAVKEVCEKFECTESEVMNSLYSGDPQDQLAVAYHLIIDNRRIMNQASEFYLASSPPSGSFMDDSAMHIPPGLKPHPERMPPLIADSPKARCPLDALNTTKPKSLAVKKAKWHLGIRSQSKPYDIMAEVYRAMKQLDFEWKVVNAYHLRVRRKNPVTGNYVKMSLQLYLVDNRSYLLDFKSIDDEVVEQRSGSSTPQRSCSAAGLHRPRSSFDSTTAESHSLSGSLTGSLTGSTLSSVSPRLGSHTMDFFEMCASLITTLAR
Sequence of 5'-AMP-activated protein kinase catalytic subunit alpha-1 (Homo sapiens) (Q13131 whole entry, looked up): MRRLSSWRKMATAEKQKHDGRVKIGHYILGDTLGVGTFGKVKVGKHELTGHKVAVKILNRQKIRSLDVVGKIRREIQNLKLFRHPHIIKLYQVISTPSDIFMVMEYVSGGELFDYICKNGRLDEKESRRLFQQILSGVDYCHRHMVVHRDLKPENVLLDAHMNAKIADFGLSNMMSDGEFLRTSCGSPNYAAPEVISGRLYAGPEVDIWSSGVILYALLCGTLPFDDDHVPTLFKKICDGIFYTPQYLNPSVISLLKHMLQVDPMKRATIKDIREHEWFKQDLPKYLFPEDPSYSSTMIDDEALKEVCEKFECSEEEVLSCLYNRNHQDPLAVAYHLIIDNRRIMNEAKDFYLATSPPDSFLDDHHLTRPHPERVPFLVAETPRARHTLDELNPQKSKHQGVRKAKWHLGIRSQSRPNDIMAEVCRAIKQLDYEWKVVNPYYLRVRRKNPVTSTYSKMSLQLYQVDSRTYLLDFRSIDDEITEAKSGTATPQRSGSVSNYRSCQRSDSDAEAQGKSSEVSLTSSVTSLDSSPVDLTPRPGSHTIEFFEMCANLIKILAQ
Sequence of Calcium/calmodulin-dependent protein kinase type 1D (Homo sapiens) (Q8IU85 whole entry, looked up): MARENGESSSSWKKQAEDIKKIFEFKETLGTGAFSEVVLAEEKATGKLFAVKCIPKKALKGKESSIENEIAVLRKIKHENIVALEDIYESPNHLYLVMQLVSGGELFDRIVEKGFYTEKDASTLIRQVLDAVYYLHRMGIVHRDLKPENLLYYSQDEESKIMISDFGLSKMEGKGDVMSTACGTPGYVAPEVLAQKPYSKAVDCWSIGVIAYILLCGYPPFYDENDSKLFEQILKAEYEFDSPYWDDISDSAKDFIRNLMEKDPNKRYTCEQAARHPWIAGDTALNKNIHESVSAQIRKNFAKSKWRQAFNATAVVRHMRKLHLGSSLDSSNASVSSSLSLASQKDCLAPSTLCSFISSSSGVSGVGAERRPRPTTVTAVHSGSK
Sequence of Ribosomal protein S6 kinase alpha-6 (Homo sapiens) (Q9UK32 whole entry): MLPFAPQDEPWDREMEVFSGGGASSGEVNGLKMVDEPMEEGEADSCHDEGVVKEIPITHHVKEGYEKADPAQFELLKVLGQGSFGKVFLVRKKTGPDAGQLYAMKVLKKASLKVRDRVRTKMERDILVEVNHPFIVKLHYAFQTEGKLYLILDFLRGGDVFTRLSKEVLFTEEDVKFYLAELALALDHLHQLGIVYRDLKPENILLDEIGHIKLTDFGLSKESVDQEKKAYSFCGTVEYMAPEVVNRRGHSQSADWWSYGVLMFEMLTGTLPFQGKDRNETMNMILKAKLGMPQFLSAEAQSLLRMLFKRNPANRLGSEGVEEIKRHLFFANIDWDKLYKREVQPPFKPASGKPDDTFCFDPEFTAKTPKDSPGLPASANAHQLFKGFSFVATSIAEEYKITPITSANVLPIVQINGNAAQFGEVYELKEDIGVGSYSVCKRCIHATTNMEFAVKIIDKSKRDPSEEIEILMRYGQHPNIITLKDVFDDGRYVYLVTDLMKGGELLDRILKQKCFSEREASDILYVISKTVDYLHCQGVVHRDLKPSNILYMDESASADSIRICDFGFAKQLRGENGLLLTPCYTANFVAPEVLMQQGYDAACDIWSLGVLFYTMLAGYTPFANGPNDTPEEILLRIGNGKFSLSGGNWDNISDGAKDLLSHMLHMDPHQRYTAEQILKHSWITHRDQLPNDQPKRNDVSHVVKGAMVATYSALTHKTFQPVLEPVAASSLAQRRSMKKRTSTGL

| Compound | inhibition [1] | inhibition [2] | inhibition [3] | inhibition [4] | inhibition [5] | inhibition [6] | inhibition [7] | inhibition [8] | inhibition [9] | inhibition [10] | inhibition [11] | inhibition [12] | inhibition [13] | inhibition [14] | inhibition [15] | inhibition [16] | inhibition [17] | inhibition [18] | inhibition [19] | inhibition [20] |
| --- | --- | --- | --- | --- | --- | --- | --- | --- | --- | --- | --- | --- | --- | --- | --- | --- | --- | --- | --- | --- |
| C/C(Nc1ccc(S(N)(=O)=O)cc1)=C1/C(=O)Nc2ccccc21 | 20.7% | 5.32% | 18.4% | 1.82% | 2.83% | 0.76% | 2.1% | 1.16% | 9.79% | 3.01% | 4.96% | 6.3% | 34% | 1.67% | 18.9% | 4.55% | 31.1% | -0.31% | -0.55% | -4.87% |
| CN(C)c1ccc2c(c1)/C(=C/Nc1ccc(S(N)(=O)=O)cc1)C(=O)N2 | 20.9% | 2.27% | 5.38% | 0.91% | -1.11% | 1.07% | -1.85% | 10.2% | 44.5% | 7.02% | 26.8% | 39.5% | 55.6% | 11.3% | 42.7% | 18.5% | 54.2% | 0.43% | 4.29% | 3.79% |
| O=C(NCC1CC1)c1ccc(-c2cccc(C(=O)NC3CC3)c2)cc1 | 0.61% | 0.99% | 0.82% | 0.58% | 3.1% | 1.28% | 1.29% | 2.2% | 3.29% | 0.26% | 1.74% | 1.06% | 4.26% | 1.95% | 0.89% | 1.44% | -1.6% | 0.99% | 2.29% | 2.2% |
| c1ccc(Oc2ccc(Nc3ncc(-c4ccccc4)o3)cc2)cc1 | 0.25% | 2.19% | 2.9% | 6.17% | 2.79% | 3.61% | 3.17% | 0.33% | 3.46% | 1.31% | 2.49% | -0.75% | 5.38% | -0.66% | 0.76% | 0% | 1.39% | 0.01% | 0.14% | -0.24% |
| Fc1ccc(-c2ncn(C3CCNCC3)c2-c2ccnc(Oc3ccc4c(c3)OCO4)n2)cc1 | 3.03% | 3.72% | 3.6% | 2.63% | 3.07% | 6.26% | 4.11% | 2.72% | 3.99% | 3.86% | 4.45% | 1.79% | 3.25% | 0.76% | 6.01% | 3.69% | 5.73% | -0.69% | 0.53% | 6.35% |
| Cc1nnc(-c2ccc(C)c(-c3ccc(C(=O)NCc4ccc(Cl)cc4)cc3)c2)o1 | 2.38% | 5.07% | 3.26% | 2.67% | 6.19% | 1.38% | 5.66% | 2.95% | 3.4% | 3.74% | 3.56% | 1% | 4.79% | -2.13% | -2.87% | 1.17% | 2.51% | -1.49% | 0.04% | 2.6% |
| O=C1Nc2ccccc2/C1=C/Nc1ccc(-n2cncn2)cc1 | 11.4% | 5.81% | 29.2% | 3.56% | 10.9% | 4.57% | 8.06% | 5.93% | 19.3% | 3.9% | 15.5% | 8.76% | 38.7% | 2.17% | 17.2% | 4.08% | 26.3% | 0.18% | 0.98% | 3.66% |

Source: ChEMBL document CHEMBL1961873, “Compounds: GSK PKIS; Assays: Nanosyn kinase panel” (2012)
